Results from article PMC12670160, “A drug-repurposing screen of FDA- and EMA-approved drugs identifies two NF-κB inhibitors active against eumycetoma” (Journal of Antimicrobial Chemotherapy, 2025).
Where a name gives a salt, the structure may show the parent alone. In all, about 5,300 compounds went through this assay and about 130 (2.5%) showed an effect of 50% or more. The full list was thinned out, with strong results kept by preference.

Each compound was assayed on M. mycetomatis strain mm55. Details: primary screen, metabolic activity vs growth control; 96 h, 2 µM; inhibitor.

Point of comparison: `CCN(CCCOc1ccc2c(Nc3cc(CC(=O)Nc4cccc(F)c4)n[nH]3)ncnc2c1)CCOP(=O)(O)O` [ONC0002222, azd1152], “% viability” value 73.5%. Against it:
- CNC(=O)c1ccc2cc([C@]3(O)CCn4cncc43)ccc2c1 [ONC0004670, tak700 orteronel] — higher, 115.9%
- C[C@@H](NCCc1ccc(O)cc1)[C@@H](O)c1ccc(O)cc1 (racemic) [ONC0000689, ritodrine hydrochloride] — higher, 122.8%
- C[C@@H](O)[C@H]1C(=O)N2C(C(=O)[O-])=C([C@H]3CCCO3)S[C@H]12.C[C@@H](O)[C@H]1C(=O)N2C(C(=O)[O-])=C([C@H]3CCCO3)S[C@H]12.O.O.O.O.O.[Na+].[Na+] [ONC0000335, faropenem sodium hemipentahydrate] — higher, 95.52%
- Cc1oc(=O)oc1COC(=O)C1=C([C@H]2CCCO2)S[C@@H]2[C@@H]([C@@H](C)O)C(=O)N12 [ONC0001072, faropenem daloxate] — lower, 41.67%
- C1=C/COCc2cc(ccc2OCCN2CCCC2)Nc2nccc(n2)-c2cccc(c2)COC/1 [ONC0004380, pacritinib sb1518] — higher, 107.6%
- O=C(NC1CCNCC1)[C@@H]1CC[C@@H]2CN1C(=O)N2OS(=O)(=O)O [ONC0001257, relebactam] — lower, 62.24%
- CC[C@H](C)[C@@H]([C@@H](CC(=O)N1CCC[C@H]1[C@H](OC)[C@@H](C)C(=O)N[C@@H](Cc1ccccc1)c1nccs1)OC)N(C)C(=O)[C@@H](NC(=O)[C@H](C(C)C)N(C)C)C(C)C [ONC0003667, dolastin10] — higher, 74.88%
- N#C/C(=C1/SC[C@@H](c2ccc(Cl)cc2Cl)S1)n1ccnc1 [Luliconazole] — lower, 0.7126%
- N#C/C(=C1/SCC(c2ccccc2Cl)S1)n1ccnc1 (stereo not drawn) [Lanoconazole] — lower, 3.92%
- C[C@@]12CC[C@@H]3[C@@](CC[C@H]4[C@@]3(C)CCC[C@@]4(C)C(=O)O)(CC1=O)C2 [ONC0002858, isosteviol] — higher, 83.56%
- CN(C)c1ccc(-c2nc3c(N4CCN(CC(=O)Nc5nccs5)CC4)c(Cl)cnc3[nH]2)cc1 [ONC0004963, cct129202] — higher, 95.03%
- O=C1c2ccccc2NC2=CCCCCN12 [ONC0003231, 78910tetrahydroazepino21bquinazolin126hone] — higher, 99.72%
- COc1ccccc1OCC(O)CNC(C)C (stereo not drawn) [ONC0003655, moprolol] — lower, 69.09%
- [2H]C([2H])([2H])C(O)(CCO[C@@H](C)[C@H]1CC[C@H]2/C(=C/C=C3/C[C@@H](O)C[C@H](O)C3=C)CCC[C@]12C)C([2H])([2H])[2H] [ONC0001868, maxacalcitol] — higher, 112.3%
